In the library only some 12% were active in any assay of this set; here they are far more common.
HP1b binding inh: HP1-beta chromodomain-methylated histone interaction inhibition; P83916; AlphaScreen HP1-beta / biotin-H3K9me3 peptide binding; Potency, µM (highest dose often 114 µM), usual class: inhibitors; 0.56% of 390,000 active; note: nearly all actives have a fitted effect of over 70% in size
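Compound inhibition of the preformed complex between 50 nM HP1-beta and 50 nM biotinylated H3K9me3 peptide was read by AlphaScreen. Buffer was PBS pH 7.4 with 0.01% Tween-20. Incubations ran 30 min at room temperature, with 10 ug/mL donor/acceptor beads.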
BAZ2B block: blocks human BAZ2B; Potency, µM (series often up to 114 µM), actives largely listed as inhibitors; AID 504333; AlphaScreen BAZ2B-H3K14Ac peptide displacement; 4.4% of 360,000 active; Q9UIF8; note: nearly all actives have a fitted effect of over 60% in size
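BAZ2B (50 nM) with biotin-H3(5-23)K14Ac peptide (50 nM) in PBS pH 7.4, 0.01% Tween-20, preformed 30 min, then compound 30 min at room temperature; top concentration 110uM. AlphaScreen streptavidin donor/nickel chelate acceptor beads (10 ug/mL final), 20 min dark, signal read.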
JMJD2A Tudor: blocks the human JMJD2A Tudor domain | Potency, µM (series often up to 114 µM), usual class: inhibitors | 4.4% of 390,000 active | AlphaScreen JMJD2A-Tudor / H3K4me3 peptide binding | O75164 | AID 504339; note: nearly all actives have a fitted effect of over 50% in size
Target sequence (O75164 whole entry, looked up, the tested form may be a part): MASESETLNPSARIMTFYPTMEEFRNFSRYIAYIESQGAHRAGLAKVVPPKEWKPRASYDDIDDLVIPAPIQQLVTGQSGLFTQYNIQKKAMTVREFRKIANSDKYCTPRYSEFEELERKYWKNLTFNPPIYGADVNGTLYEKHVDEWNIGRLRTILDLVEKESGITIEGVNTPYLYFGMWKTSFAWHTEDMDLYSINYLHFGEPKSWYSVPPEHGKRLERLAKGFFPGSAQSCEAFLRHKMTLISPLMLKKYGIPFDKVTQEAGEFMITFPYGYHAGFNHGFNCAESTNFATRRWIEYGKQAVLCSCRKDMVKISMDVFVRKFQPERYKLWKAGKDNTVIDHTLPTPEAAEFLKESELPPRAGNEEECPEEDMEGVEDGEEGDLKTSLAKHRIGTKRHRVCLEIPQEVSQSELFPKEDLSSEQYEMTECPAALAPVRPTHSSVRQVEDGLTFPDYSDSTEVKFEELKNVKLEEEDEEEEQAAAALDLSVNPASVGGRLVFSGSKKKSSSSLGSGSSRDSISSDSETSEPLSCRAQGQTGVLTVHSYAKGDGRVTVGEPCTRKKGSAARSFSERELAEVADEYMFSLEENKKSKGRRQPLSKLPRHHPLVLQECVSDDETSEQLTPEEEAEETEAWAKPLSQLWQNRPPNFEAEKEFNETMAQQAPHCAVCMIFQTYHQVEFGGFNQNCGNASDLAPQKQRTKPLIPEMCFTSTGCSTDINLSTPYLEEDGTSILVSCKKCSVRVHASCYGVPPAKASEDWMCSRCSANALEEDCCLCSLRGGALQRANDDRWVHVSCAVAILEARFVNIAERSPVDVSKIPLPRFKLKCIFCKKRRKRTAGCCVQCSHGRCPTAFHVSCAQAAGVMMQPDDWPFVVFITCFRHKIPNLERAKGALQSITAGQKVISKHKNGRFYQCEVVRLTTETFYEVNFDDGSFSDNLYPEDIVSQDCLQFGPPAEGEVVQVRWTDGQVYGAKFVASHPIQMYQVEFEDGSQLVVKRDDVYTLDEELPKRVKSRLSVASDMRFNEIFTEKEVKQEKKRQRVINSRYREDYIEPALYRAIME
G9a inh: inhibitors of human histone lysine methyltransferase G9a | Potency, µM (doses to about 102 µM), usual class: inhibitors | 8.8% of 350,000 active | G9a H3K9 monomethylation, AlphaScreen, 2 h; note: nearly all actives have a fitted effect of over 75% in size
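Chemiluminescent proximity detection of H3K9 monomethylation, read after 10 min bead incubation in the dark. Reaction: 20 nM G9a, 500 nM biotin-H3K9 peptide, 20 uM SAM cofactor, 2 h, room temperature, following 15 min enzyme-compound preincubation.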
L3MBTL1 inh: L3MBTL1 (human) inhibition | Q9Y468 | AID 485360 | Potency, µM (highest dose often 57.1 µM), most hits filed as inhibitors | 0.66% of 230,000 active | AlphaScreen L3MBTL1–H3K9me1 peptide binding; note: nearly all actives have a fitted effect of over 60% in size
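L3MBTL1 (50 nM) pre-complexed 30 min with biotinylated H3(1-15)K9me1 peptide (75 nM), then compounds added for 30 min at room temperature; AlphaScreen streptavidin donor/nickel chelate acceptor beads (10 ug/mL final) read after 30 min dark incubation.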
Sfp PPTase inh: blocks B. subtilis Sfp PPTase activity; Q9F4F7; Biochemical Sfp PPTase activity, qHTS; Potency, µM, hits mostly inhibitors; 3.5% of 310,000 active;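 note: the enzyme is Sfp with the accession as filed and its product quenches rhodamine fluorescence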
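Compounds were incubated with enzyme (final 15 nM) for 15 min at room temperature before substrate addition started the reaction. Fluorescence at 525 nm excitation, 598 nm emission was recorded immediately and after 30 minutes.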
Numbers stand for hits; [ ] = remark or other dose. Calls come from the whole dose curve; as a rule, active = well fitted curve in the direction sought with a large enough effect; inconclusive = small, poorly fitted or top-dose-only effect, or another doubt; inactive = no such curve, though single readings can be large; an effect the other way counts as inactive or inconclusive.

Results for CC(C)OCC(O)CN1CCNCC1 (stereo unspecified) ?
HP1b binding inh: inactive; BAZ2B block: inactive; JMJD2A Tudor: 79.4µM; G9a inh: inconclusive; L3MBTL1 inh: inactive; Sfp PPTase inh: inactive

Results for O=c1cc(N2CCNCC2)oc2c(-c3ccccc3)cccc12 ?
G9a inh: inactive; Sfp PPTase inh: inactive

Results for Cc1sc2ncnc(N3CCC(C(=O)Nc4ccc(Cl)cc4Cl)CC3)c2c1C ?
HP1b binding inh: inactive; BAZ2B block: inactive; JMJD2A Tudor: inactive; G9a inh: 56.2µM; L3MBTL1 inh: inactive

How did Cc1cccc(N2C(=O)C(O)=C(C(=O)c3cccs3)C2c2ccc(C(C)C)cc2)n1 (stereo unspecified) do in these assays?
HP1b binding inh: inactive; BAZ2B block: inactive; JMJD2A Tudor: inactive; G9a inh: inconclusive; L3MBTL1 inh: inactive; Sfp PPTase inh: inactive

Results for O=C(Cn1cc(S(=O)(=O)Cc2ccccc2Cl)c2ccccc21)Nc1ccc(F)cc1F ?
HP1b binding inh: inactive; BAZ2B block: inactive; JMJD2A Tudor: inactive; G9a inh: inactive

What do the screens show for `Cc1cc(Br)ccc1NC(=S)Nc1cccc([N+](=O)[O-])c1`?
HP1b binding inh: inactive; BAZ2B block: inactive; JMJD2A Tudor: inactive; G9a inh: 45µM; L3MBTL1 inh: inactive; Sfp PPTase inh: inconclusive

Results for COc1ccc(C(C[N+](=O)[O-])c2c(-c3ccccc3)cc3ccccn23)cc1OC (stereo unspecified) ?
HP1b binding inh: inactive; BAZ2B block: inconclusive; JMJD2A Tudor: inactive; G9a inh: 10µM; Sfp PPTase inh: inactive

What do the screens show for `COc1ccc(-n2ncc3c(N4CCN(c5cccc(C)c5)C(C)C4)ncnc32)cc1` (stereo unspecified)?
HP1b binding inh: inactive; BAZ2B block: inactive; JMJD2A Tudor: inactive; G9a inh: inactive

What do the screens show for `O=C(NCc1ccc(F)cc1)C1CCN(C(=O)c2ccc(-n3ccc4ccccc43)s2)CC1`?
HP1b binding inh: inactive; BAZ2B block: inactive; JMJD2A Tudor: inactive; G9a inh: inactive

How did CCOC(=O)C1=NN(c2ccccc2)C(=O)/C1=C\c1ccc(N(C)C)cc1 do in these assays?
HP1b binding inh: 5.6µM; BAZ2B block: 10µM; JMJD2A Tudor: 8.9µM; G9a inh: inconclusive; L3MBTL1 inh: inactive; Sfp PPTase inh: inactive

Results for CN1OC[C@@H]2CN(Cc3cc(Cl)cc(Cl)c3)[C@H](c3cccc(Oc4ccccc4)c3)C[C@@H]21 ?
HP1b binding inh: inactive; JMJD2A Tudor: 89.1µM

How did CCOC(=O)c1cc2occc2n1Cc1c(F)cccc1Cl do in these assays?
HP1b binding inh: inactive; BAZ2B block: 50.1µM; JMJD2A Tudor: inactive; G9a inh: inconclusive; Sfp PPTase inh: inactive

Results for CN(C)CCCOc1c2ccccc2n(Cc2ccccc2)[n+]1[O-] ?
Sfp PPTase inh: inactive

Results for O=C(NC(=S)NN1CCCCC1c1cccnc1)c1ccc(Cl)cc1Cl (stereo unspecified) ?
HP1b binding inh: inactive; BAZ2B block: inactive; JMJD2A Tudor: inactive; G9a inh: 70.8µM; L3MBTL1 inh: inactive; Sfp PPTase inh: inactive

How did Oc1ccc(/C=N/N=C/c2ccc(O)cc2)cc1 do in these assays?
HP1b binding inh: inactive; BAZ2B block: inactive; JMJD2A Tudor: inactive; G9a inh: inconclusive; L3MBTL1 inh: inactive; Sfp PPTase inh: inactive

Results for COc1ccc(-c2ccc(/C=N/NC(=O)Cc3nnc(N)s3)o2)cc1Cl ?
HP1b binding inh: inactive; BAZ2B block: inconclusive; JMJD2A Tudor: inactive; G9a inh: 20µM; L3MBTL1 inh: inactive; Sfp PPTase inh: inconclusive

How did CN(C(=O)c1ccc2c(c1)N(Cc1ccccc1F)C(=O)c1ccccc1S2(=O)=O)C1CCCCC1 do in these assays?
HP1b binding inh: inactive; BAZ2B block: inactive; JMJD2A Tudor: inactive; G9a inh: inactive

How did COc1ccc(N2CCN(C(=O)C3CCN(S(=O)(=O)c4cnc[nH]4)CC3)CC2)cc1 do in these assays?
HP1b binding inh: inactive; JMJD2A Tudor: inactive; G9a inh: inconclusive

What do the screens show for `O=[N+]([O-])c1ccc(N2N=C(c3ccco3)CC2c2ccccc2)cc1` (stereo unspecified)?
HP1b binding inh: inactive; BAZ2B block: inconclusive; JMJD2A Tudor: inactive; G9a inh: 7.9µM; L3MBTL1 inh: inactive; Sfp PPTase inh: 50µM

How did Cc1nnc(NC(=O)CCN2C(=O)/C(=C\c3ccccc3)SC2=S)s1 do in these assays?
HP1b binding inh: inactive; BAZ2B block: inactive; JMJD2A Tudor: inactive; G9a inh: 79.4µM; L3MBTL1 inh: inactive; Sfp PPTase inh: inactive

Results for CN(Cc1ccccc1)c1nc(-c2ccc([N+](=O)[O-])cc2)nc2ccccc12 ?
HP1b binding inh: inactive; BAZ2B block: inconclusive; JMJD2A Tudor: inconclusive; G9a inh: inactive; L3MBTL1 inh: inactive; Sfp PPTase inh: inactive

What do the screens show for `CC1(c2ccc([N+](=O)[O-])cc2)Nc2ccccc2S1` (stereo unspecified)?
HP1b binding inh: inconclusive; BAZ2B block: 13µM; JMJD2A Tudor: 40µM; G9a inh: 28µM; Sfp PPTase inh: 50µM

What do the screens show for `COc1ccc(C(CC(=O)Nc2ccc(C(C)=O)cc2)N2Cc3ccccc3C2=O)cc1` (stereo unspecified)?
HP1b binding inh: inactive; BAZ2B block: inactive; JMJD2A Tudor: inactive; G9a inh: inactive

Results for Cc1cccc2sc(NC(=O)C3CCN(S(=O)(=O)c4cc([N+](=O)[O-])ccc4Cl)CC3)nc12 ?
HP1b binding inh: inconclusive; BAZ2B block: inconclusive; JMJD2A Tudor: 14µM; G9a inh: 7.9µM; L3MBTL1 inh: inconclusive; Sfp PPTase inh: inactive

Results for CC(=O)c1ccc(NC(=O)C2CCCN(S(=O)(=O)c3cn(C)cn3)C2)cc1 (stereo unspecified) ?
HP1b binding inh: inactive; BAZ2B block: inactive; JMJD2A Tudor: inactive; G9a inh: inactive[12.7 µM]

What do the screens show for `CN(C(=O)c1cccc(N2C(=O)C3CC=CCC3C2=O)c1)C1CCCCC1` (stereo unspecified)?
HP1b binding inh: inactive; BAZ2B block: inactive; JMJD2A Tudor: inactive; G9a inh: 50.1µM; L3MBTL1 inh: inactive; Sfp PPTase inh: inactive

Results for COc1ccc(N(C(=O)c2ccncc2)S(=O)(=O)c2cccc([N+](=O)[O-])c2)cc1 ?
HP1b binding inh: inactive; BAZ2B block: inactive; JMJD2A Tudor: inconclusive; G9a inh: 79.4µM; Sfp PPTase inh: inactive

What do the screens show for `C=CCOc1ccc(C2C(C(=O)c3ccc(C)o3)=C(O)C(=O)N2Cc2cccnc2)cc1` (stereo unspecified)?
HP1b binding inh: inactive; BAZ2B block: inactive; JMJD2A Tudor: inconclusive; G9a inh: 40µM; Sfp PPTase inh: inactive

What do the screens show for `CCOc1c(Cl)cc(Cl)cc1CNCCSc1nnnn1C`?
HP1b binding inh: inactive; BAZ2B block: inactive; JMJD2A Tudor: inactive; G9a inh: inactive

What do the screens show for `Cc1ccc2[nH]c3c(=O)n(CC(=O)N4CCCC(C)C4)ncc3c2c1` (stereo unspecified)?
HP1b binding inh: inactive; BAZ2B block: inactive; JMJD2A Tudor: inactive; G9a inh: inactive

What do the screens show for `N#Cc1c(SCC(=O)Nc2nc3ccc(Br)cc3s2)sc2c(O)cc(=O)[nH]c12`?
HP1b binding inh: 22µM; BAZ2B block: 20µM; JMJD2A Tudor: 25µM; G9a inh: 40µM; Sfp PPTase inh: inactive
